Peg3 promoter = reduces Peg3 promoter-driven luciferase expression in HeLa; HeLa PEG-Prom luciferase reporter, luminescence, overnight; 360,000 compounds, 1.7% hits; inhibition, % at 20 µM; AID 588405;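 active = inhibition of at least 50% at 20 µM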
KKLEB cytotox = counter-screen for CF NF-kB inhibitors: cytotoxicity | KKLEB CF airway cells viability, ATPlite luminescence, overnight; stronger effect = lower value; cells stimulated with P. aeruginosa culture filtrate | 360,000 compounds, 0.36% hits | AID 602141 | activity change (cytotoxicity), % at 5 µM;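 active = corrected activity change at or below -50% at 5 µM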
CF NFkB block = blocks PAF-induced NF-kB reporter in cystic fibrosis cells. KKLEB NF-kB-GFP reporter, GFP fluorescence overnight. AID 588850. inhibition, % at 5 µM. 360,000 compounds, 0.86% hits;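 active = at least 50% inhibition at 5 µM, scaled per plate between neutral and stimulator controls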;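 note: PAF is a Pseudomonas aeruginosa culture filtrate used as stimulus; plate controls were PAF-stimulated DMSO wells for no effect and unstimulated DMSO wells for full effect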
Shn3 inh set2 = inhibitors of Schnurri-3 3'UTR reporter in osteoblasts. Clone20 osteoblast Shn3 3'UTR firefly luciferase, 24 h. inhibition, % at 12.5 µM. 360,000 compounds, 0.52% hits. AID 588674;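 active = mean inhibition of at least 75% with every replicate also reaching 75%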;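 note: 0% = median of neutral control wells and 100% = pilot-screen positive control compound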
HIF-2a inh = inhibitors of HIF-2a | 786-0 RCC cells HIF-2a reporter, luciferase luminescence, overnight | inhibition, % at 18.8 µM | 360,000 compounds, 0.72% hits | AID 624352;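 active = inhibition of the luminescence signal of 40% or more relative to plate controls, in a single-dose primary screen at 18.75 µM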
TRPM1 prom inh = reduces MITF-dependent TRPM1 promoter luciferase signal. SK-MEL-5 TRPM1 promoter luciferase, 24 h. inhibition, % at 12.5 µM. 330,000 compounds, 0.83% hits. AID 488899;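 active = mean inhibition across replicates of 60% or more, whatever share of single replicates reaches that level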
CF NFkB conf = CF NF-kB inhibition confirmation, single concentration; 1,300 compounds, 64% hits; shares compounds with CF NFkB block; KKLEB CF airway cells, PAF-induced NF-kB-GFP fluorescence, overnight; AID 602472; inhibition, % at 5 µM; in the data active = inhibition above about 40%;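 note: stimulus PAF is a Pseudomonas aeruginosa filtrate and not platelet activating factor; plate controls were DMSO wells with stimulus for no effect and unstimulated DMSO wells for full effect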
Numbers without * were called inactive; i = inactive; / = not tested or not shown; ! = not active in a repeat. Compounds with a hit are over-represented: about 2.8% of the library has one in this group of screens.

SMILES	Peg3 promoter	KKLEB cytotox	CF NFkB block	Shn3 inh set2	HIF-2a inh	TRPM1 prom inh	CF NFkB conf
CC1(C)Cc2c(ccc3ccccc23)C(=O)N1	-73.7	-6.3	68.7*	-24.9	-58.8	-4.9	78.4*
CCOC(=O)c1c(NC(=O)CSc2ncccn2)sc2c1CC(C)(C)NC2(C)C	0.2	-9.0	-5.4	-2.2	14.2	19.1	/
CCOc1ccc(S(=O)(=O)N2CCC(C(=O)N3CCCC3)CC2)cc1C	8.4	4.8	10.7	25.0	6.8	15.8	/
Cc1ccc(C(=O)COC(=O)c2cc(Cl)ccc2O)cc1[N+](=O)[O-]	4.9	-14.1	51.8*	12.3	13.3	-10.0	47.2*
CCOC(=O)Cc1csc(NC(=O)Cc2ccc([N+](=O)[O-])cc2)n1	19.8	-1.3	-17.3	-5.7	10.8	-11.5	/
COc1ccc2c(c1OC)C(=O)OC2Nc1nc(-c2ccc([N+](=O)[O-])cc2)cs1 (stereo not given)	-194.6	2.5	-7.6	-13.3	-112.9	-12.0	/
CC(C)(C)OC(=O)NCCCCCNC(=O)c1nc[nH]c1C(=O)NCC(=O)OCc1ccccc1	73.8*	-6.1	73.9*	29.5	-0.3	16.6	72.3*
COc1cc(Br)c(C(=O)c2nccc3cc(OC)c(OC)cc23)cc1OC	8.4	-13.9	59.7*	8.2	24.9	13.9	13.6
COc1cc2c(c(OC)c1OC)-c1ccc(SC)c(=O)cc1C(NC(=O)C(F)(F)F)CC2 (stereo not given)	-32.6	-17.1	56.2*	-1.9	16.1	51.6	83.8*
O=C(Nc1cccc(Cl)c1)Nc1nnc([C@H]2C[C@H](O)[C@@H](CO)O2)s1	-15.1	2.7	-14.8	-9.7	-65.1	/	/
N#Cc1ccccc1OCC(=O)NCc1ccccc1CN1CCCC1	-3.8	35.5	-27.5	-24.9	3.4	-12.0	/
CCOC(=O)N1CCN(C(=O)CCN2C(=O)/C(=C\c3ccc(OC)c(OC)c3)SC2=S)CC1	13.9	4.2	-2.0	-11.5	11.7	/	/
CCc1ccc(CNC(=O)c2ccc(NC(=O)C3=CSCCO3)cc2)cc1	-57.8	5.4	6.8	-2.5	-56.0	-42.8	/
C=C(C(=O)c1ccccc1)C(C)C(=C)C(=O)c1ccccc1	104.3*	-36.9	56.6*	61.9	91.0*	/	i
CCOC(=O)c1c(C)[nH]c(C)c1C(=O)CSc1nc2ccccc2c(=O)n1-c1ccc(CC)cc1	44.2	-19.1	55.9*	89.8*	-10.8	12.4	36.7
Cc1ccc(-c2ccc(CN3C(C)C(=O)N(Cc4cn(CC5CCCCC5)nn4)CCS3(=O)=O)cc2)cc1 (stereo not given)	11.5	-23.7	75.6*	17.6	-35.1	/	40.0
CCOC(=O)c1c(NC(=O)Cc2cccs2)sc(C(=O)NC2CCCCC2)c1C	6.0	-29.4	50.9*	15.1	-11.2	13.4	19.0
Cc1ccccc1NC(=S)N(C)Cc1cn(C)c2ccccc12	12.9	3.5	-8.6	22.8	19.2	-3.2	/
O=C(c1ccc(S(=O)(=O)N2CCCCC2)cc1)N1CCN(c2ccccc2)CC1	-16.3	4.8	6.6	-1.3	7.8	-7.4	/
COc1ccc(/C=C/C(=O)NC(=S)NNC(=O)c2cccnc2)cc1	11.7	-12.6	2.5	-5.4	0.3	-3.2	/
Cc1c([N+](=O)[O-])c2ccc(O)cc2n1-c1ccccc1	31.0	-1.7	67.5*	/	3.3	-1.4	78.0*
COCCNc1nc(Oc2cncc(Cl)c2)c2sccc2n1	16.6	-19.9	62.3*	11.6	7.9	/	78.1*
Cc1ccc(C)c(S(=O)(=O)Nc2ccc(C(=O)N3CCC3)cc2)c1	7.5	8.3	-2.5	12.7	12.8	4.9	/
COc1ccc(NC(=O)NNC(=O)COc2ccc3cc(Br)ccc3c2)c(OC)c1	21.6	-41.5	52.5*	-26.2	10.8	4.4	0.7
CCCCCCc1cc2cc(C(=O)Nc3ccccc3OC)c(=O)oc2cc1O	2.6	-42.4	53.6*	-1.7	9.2	3.5	55.3*
SMILES	Peg3 promoter	KKLEB cytotox	CF NFkB block	Shn3 inh set2	HIF-2a inh	TRPM1 prom inh	CF NFkB conf
Cc1ccnc(Nc2nc(-c3sc(C)nc3C)cs2)c1	4.0	-17.2	55.2*	-20.8	-396.0	12.1	91.2*
COc1ccc(-c2sc3cc(OC)ccc3c2-c2ccc(OCCN3CCCCC3)cc2)cc1	/	/	/	/	5.2	/	/
Cc1ccc(S(=O)(=O)/N=C(/Nc2ccc(O)c(C(=O)O)c2)c2ccccc2)cc1	6.7	1.5	-5.3	1.8	8.7	4.0	/
c1ccc2c(-c3ccc4nncn4c3)cncc2c1	6.2	3.2	72.8*	10.0	4.5	/	89.5*
COc1ccc(C(=O)NCCS(=O)(=O)NCc2ccccc2OC)cc1	5.3	10.0	-13.0	3.7	8.6	-3.3	/
Cc1cccc2c1NC(=O)/C2=C\C(=O)c1cccs1	74.1*	-41.5	74.3*	16.2	44.5*	32.0	46.6*
Cc1ccc(C(=O)Nc2cccc(C(F)(F)F)c2)cc1NC(=O)c1nccnc1N	9.8	-44.5	59.2*!	-9.7	12.3	-2.4	78.1*
CCOC(=O)c1ccc(N2C=C(C(=O)OC)C(c3cccc(O)c3)C(C(=O)OC)=C2)cc1	-4.6	4.7	2.9	3.8	-36.3	-2.2	/
COc1ccc(CNc2nn3c(-c4cccc(C(=O)N(C)C)c4)cnc3s2)cc1	56.1*	2.3	84.0*	-12.4	22.7	/	90.7*
O=C(c1ccc(O)c(Br)c1)c1cc(Br)ccc1O	35.6	8.3	65.9*	-7.2	-1.6	9.4	60.9*
COCCN(C(=O)CCC(=O)Nc1cc(C)on1)C(C(=O)NC1CCCC1)c1ccccc1C (stereo not given)	-0.6	-1.6	-1.7	-1.4	9.2	13.7	/
CC(=O)N1CCN(C(=O)COC(=O)c2oc3ccccc3c2C)CC1	1.9	11.9	-28.6	-13.6	9.1	8.6	/
O=C(Nc1nc2c(F)cc(F)cc2s1)c1ccco1	-314.8	4.4	-71.5	-55.9	-209.6	/	/
COc1cccc(C(C(=O)NCc2ccccc2)N2CCN(CCN3CCOCC3)CC2)c1OC (stereo not given)	/	/	/	/	4.5	/	/
c1ccc(CN2CCC(Nc3ncnc4sccc34)CC2)cc1	-11.8	4.5	4.2	13.5	18.1	-3.4	/
COC(=O)c1cccc2c1-c1ccccc1/C2=N\NC(N)=O	41.8	2.3	-106.8	1.4	13.7	17.6	/
C/C(=N\OC(=O)Nc1ccc(Cl)cc1)c1ccc(F)c(F)c1	-57.6	4.2	15.3	-1.9	-120.6	-24.8	/
CC1(C)OC2CC3C4CCC5=CC(=O)C=CC5(C)C4(F)C(O)CC3(C)C2(C(=O)CO)O1 (stereo not given)	-3.1	13.1	66.6*	9.3	22.4	/	9.2
CC/C(=N/NC(=O)c1ccccc1O)c1c(C)[nH]n(-c2ccccc2)c1=O	3.0	-3.6	-7.8	/	-10.1	-1.2	/
COC(C/C=C/C(=O)[C@H](C)OCc1ccccc1)OC	20.4	-16.4	58.4*	-62.1	14.7	0.3	-34.6
